Reference: PubChem BioAssay AID1159580 (chemical genetic matrix, 2015)
Values joined by “and” are separate entries in the source; they are usually repeats but may differ in a detail not shown here. Identical values can stand only once. The whole screen tested about 5,500 compounds, of which about 2,000 (36%) were called active. Another 18% or so got no clear call; they are omitted. Rule as the data show it: active = normalized growth mostly below about 0.91 (no sharp cut-off); inconclusive = no clear call, values can overlap the other calls; inactive = mostly above about 0.92. This is one part of the list.

Assay: chemical genetic growth profiling, strain panel (AID 1159580);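 also: tested at 20 µM; growth read once vehicle control cultures reached saturation at 30 °C; 1 = growth at the plate median or of vehicle wells; lower values mean less growth of the strain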
Settings: S. cerevisiae deletion strains, growth OD

Measured: normalized growth

Cc1ccc(/C(=C\CN2CCCC2)c2ccccn2)cc1
inactive: locus YAL013W, strain DEP1, active compounds read low 1.01 | locus YAL021C, strain ccr4, active compounds read low 0.99 | locus YAL026C, strain drs2, active compounds read low 0.992 | locus YAL030W, strain snc1, active compounds read low 1.03 | locus YAL040C, strain CLN3, active compounds read low 1.02 | locus YBL061C, strain skt5, active compounds read low 1.02 | locus YBR009C, strain hhf1, active compounds read low 0.971 | locus YBR021W, strain FUR4, active compounds read low 1 | locus YBR023C, strain chs3, active compounds read low 1.01 | locus YBR171W, strain sec66, active compounds read low 1.02 | locus YBR229C, strain ROT2, active compounds read low 1.01 | locus YBR231C, strain swc5, active compounds read low 1.04 | locus YBR279W, strain paf1, active compounds read low 0.991 | locus YCL011C, strain gbp2, active compounds read low 0.99 | locus YCL016C, strain dcc1, active compounds read low 0.975 | locus YCL029C, strain bik1, active compounds read low 1 | locus YCL061C, strain MRC1 (second series), active compounds read low 0.99 | locus YCL061C, strain MRC1, active compounds read low 1.02 | locus YCL069W, strain vba3, active compounds read low 1.01 | locus YCR088W, strain abp1, active compounds read low 1.02 | locus YDL005C, strain med2, active compounds read low 1.01 | locus YDL035C, strain GPR1, active compounds read low 1.02 | locus YDL040C, strain nat1, active compounds read low 1.01 | locus YDL074C, strain BRE1, active compounds read low 1.01 | locus YDL101C, strain DUN1, active compounds read low 1.01 | locus YDL134C, strain PPH21, active compounds read low 1.01 | locus YDL185W, strain tfp1, active compounds read low 1.01 | locus YDL192W, strain arf1, active compounds read low 1 | locus YDR001C, strain nth1, active compounds read low 1 | locus YDR069C, strain doa4, active compounds read low 1.02 | locus YDR101C, strain arx1, active compounds read low 0.997 | locus YDR137W, strain rgp1, active compounds read low 0.993 | locus YDR150W, strain NUM1, active compounds read low 1.02 | locus YDR159W, strain sac3, active compounds read low 0.933 | locus YDR162C, strain NBP2, active compounds read low 1.01 | locus YDR195W, strain ref2 0.993 | locus YDR297W, strain sur2, active compounds read low 1.02 | locus YDR318W, strain mcm21, active compounds read low 0.995 | locus YDR334W, strain swr1, active compounds read low 0.991 | locus YDR335W, strain msn5, active compounds read low 1.01 | locus YDR363W, strain ESC2, active compounds read low 0.965 | locus YDR388W, active compounds read low 0.998 | locus YDR392W, strain spt3, active compounds read low 0.927 | locus YDR502C, strain sam2, active compounds read low 0.995 | locus YEL003W, strain gim4, active compounds read low 1.04 | locus YEL037C, strain rad23, active compounds read low 1.01 | locus YEL061C, strain CIN8 (second series), active compounds read low 1.01 | locus YEL061C, strain CIN8, active compounds read low 1.01 | locus YER002W, strain NOP16, active compounds read low 1 | locus YER015W, strain faa2, active compounds read low 1.01 | locus YER016W, strain bim1, active compounds read low 0.995 | locus YER110C, active compounds read low 0.995 | locus YER111C, strain swi4, active compounds read low 1 | locus YER155C, strain BEM2 (second series), active compounds read low 1.05 | locus YER155C, strain BEM2, active compounds read low 1 | locus YER167W, strain BCK2, active compounds read low 1.01 | locus YFR010W, strain ubp6, active compounds read low 1.01 | locus YGL078C, strain dbp3, active compounds read low 0.993 | locus YGL086W, strain mad1, active compounds read low 0.996 | locus YGL167C, strain pmr1, active compounds read low 1.01 | locus YGL173C, strain kem1, active compounds read low 1.04 | locus YGL227W, strain vid30, active compounds read low 1.01 | locus YGL240W, strain doc1, active compounds read low 1.03 | locus YGL248W, strain PDE1, active compounds read low 1 | locus YGL253W, strain hxk2, active compounds read low 0.98 | locus YGR078C, strain PAC10, active compounds read low 1.01 and 0.984 | locus YGR135W, strain pre9, active compounds read low 0.997 | locus YGR229C, strain SMI1, active compounds read low 1.01 and 0.973 | locus YGR252W, strain gcn5, active compounds read low 0.98 | locus YHR013C, strain ard1, active compounds read low 0.999 | locus YHR027C, strain rpn1, active compounds read low 1.01 | locus YHR030C, strain SLT2, active compounds read low 1.02 and 0.995 | locus YHR079C, strain IRE1 (second series), active compounds read low 0.998 | locus YHR079C, strain IRE1, active compounds read low 1.02 | locus YHR094C, strain hxt1, active compounds read low 0.999 | locus YHR129C, strain ARP1, active compounds read low 1.01 | locus YHR142W, strain chs7, active compounds read low 1.01 | locus YHR200W, strain rpn10, active compounds read low 1 | locus YIL066C, strain RNR3, active compounds read low 1.02 | locus YIL073C, strain SPO22, active compounds read low 1.01 | locus YIL125W, strain kgd1, active compounds read low 1 | locus YIR030C, strain dcg1, active compounds read low 0.995 | locus YJL092W, strain hpr5, active compounds read low 1.02 | locus YJL095W, strain BCK1 (second series), active compounds read low 1.03 | locus YJL095W, strain BCK1, active compounds read low 0.997 and 1.01 | locus YJL115W, strain asf1, active compounds read low 1 | locus YJL129C, strain trk1, active compounds read low 1.03 | locus YJL134W, strain LCB3, active compounds read low 1.01 | locus YJL154C, strain vps35, active compounds read low 1.01 | locus YJL164C, strain tpk1, active compounds read low 0.979 | locus YJL166W, strain qcr8, active compounds read low 1.04 | locus YJL168C, strain set2, active compounds read low 1 | locus YJL187C, strain SWE1 (second series), active compounds read low 1.02 | locus YJL187C, strain SWE1, active compounds read low 1.02 | locus YJR043C, strain POL32, active compounds read low 0.991 | locus YJR066W, strain TOR1, active compounds read low 0.955
